According to PubChem BioAssay AID588493 (Sanford-Burnham Center for Chemical Genomics, 2011):
Hit rate of the full screen: of about 360,000 compounds, about 2,100 (0.58%) were called active.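 The calls were made as follows: active = inhibition at 20 µM, scaled to each plate's controls, above about 33% (limit read from the data); inactive = the rest.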 Only a selection was taken, and actives are over-represented in it overall.

The molecules below were run against 26S proteasome non-ATPase regulatory subunit 14 (Homo sapiens) (UniProt O00487) (assay: Rpn11 (PSMD14) deubiquitinase inhibitors, primary screen, biochemical, fluorescence polarization, uHTS (AID 588493)). Settings: human 26S proteasome, Ub4-pepOG fluorescence polarization, at 20 µM, hits give high values.
Sequence of 26S proteasome non-ATPase regulatory subunit 14 (Homo sapiens) (O00487 whole entry, looked up): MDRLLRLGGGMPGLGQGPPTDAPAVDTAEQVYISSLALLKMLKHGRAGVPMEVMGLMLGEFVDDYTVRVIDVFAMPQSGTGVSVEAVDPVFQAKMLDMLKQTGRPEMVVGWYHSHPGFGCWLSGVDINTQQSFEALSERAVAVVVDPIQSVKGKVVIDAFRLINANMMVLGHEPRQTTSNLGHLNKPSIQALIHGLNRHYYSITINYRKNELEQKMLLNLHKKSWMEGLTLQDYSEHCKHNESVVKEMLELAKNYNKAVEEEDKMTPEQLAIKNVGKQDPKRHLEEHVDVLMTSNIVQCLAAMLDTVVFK
For `Cn1c(O)c(C(=Nc2ccc(F)cc2)c2ccccc2)c(=O)n(C)c1=O`, the inhibition was -3.9% (inactive). In the case of `CCc1cccc2c(C#N)cn(CC(=O)N3CCOCC3)c12`, the inhibition is reported as -6.2% (inactive). `Cn1c(C(=O)N2CCC(C(=O)N3CCC4(CC3)OCCO4)CC2)cc2sccc21` was tested, and the inhibition was 3.9% (inactive). With `O=C(N/N=C/c1c(O)n(Cc2ccccc2)c(=O)[nH]c1=O)c1ccccc1` the inhibition was -6.7% (inactive). In the case of `CCN1C(=O)C(=Cc2c(C)n(CC(=O)NCC3CCCO3)c3ccccc23)C(=O)N(CC)C1=S` (stereo not given), the inhibition is reported as 62% (active). For `CN(C)C(=O)Oc1ccc2c(c1)O/C(=C\c1ccccc1)C2=O`, the inhibition was 5.7% (inactive). `O=C(C1CC(=O)N(C2CCCC2)C1)N1CCC2(CC1)OCCO2` (stereo not given) was tested, and the inhibition was 3.4% (inactive). For `Fc1cccc(F)c1CN1CCN(Cc2c(F)cccc2F)CC1`, the inhibition was -4.8% (inactive). In the case of `Cc1cccc(N2C(=O)NC(=O)/C(=C\c3cnn(-c4ccccc4)c3)C2=O)c1`, the inhibition is reported as 119% (active). With `c1cc2c(c(NC3=NCCCS3)c1)CCCC2` the inhibition was 3.9% (inactive). `COC(=O)C1=C(c2ccc(F)cc2OCc2ccccc2)C[C@@H]2CC[C@H]1N2C(=O)NCc1ccc(Cl)cc1` was tested, and the inhibition was 7.7% [20S core pre-blocked with epoxomicin] (inactive). For `O=c1[nH]c(=O)n(CCc2ccccc2)c(O)c1/C=N/N1CCOCC1`, the inhibition was 5.5% (inactive). `COc1ccc(C2C=C(C)Oc3c2c(=O)oc2ccccc32)cc1OC` (stereo not given) was tested, and the inhibition was 6% [20S core pre-blocked with epoxomicin] (inactive). For `O=c1[nH]c(=O)n(Cc2ccccc2)c(O)c1/C=N/Nc1c(F)c(F)c(F)c(F)c1F`, the inhibition was 41.6% (active). In the case of `COc1ccc(C2NCc3ccc4c(c3-n3cccc32)OCO4)cc1OC` (stereo not given), the inhibition is reported as 7.6% (inactive).
